From PubChem BioAssay
Active and inactive are the calls of the source. The rule behind the calls is not given here.

Assay: inhibition of Brca1/Bard1 split-luciferase complementation, confirmation, counter-screen for Mdm2/MdmX interaction inhibitor project, luminescence, single concentration (AID 504668)
Conditions: Brca1/Bard1 bimolecular luciferase complementation counterscreen, at 8 µM, stronger effect = higher value

| SMILES | inhibition |
| --- | --- |
| CCc1ccc(C(O)(CC(C)C)C(CN2CCOCC2)c2ccccc2)cc1 (stereo not given) | 27.2% (active) |
| Cc1ccccc1-c1cc(C(=O)Nc2sc(C(=O)OC(C)C)c(C)c2C#N)c2ccccc2n1 | 23.7% (active) |
| CC(=O)/C(C#N)=C1\NC(=O)C(Cc2ccc(C)c(Cl)c2)S1 (stereo not given) | 31.8% (active) |
| O=C(NNC(=O)c1ccccc1OCc1ccc(F)cc1)c1ccccc1O | 31.1% (active) |
| CC(C)c1cc(C(=O)NC2CCCc3c2cnn3-c2ccccc2F)no1 (stereo not given) | 29.3% (active) |
| Oc1ccc(N=Nc2ccccc2C(F)(F)F)c2cccnc12 | 23.3% (active) |
| Cc1c(C(=O)Nc2cccc(Cl)c2)oc2ccc(S(=O)(=O)N3CCC4(CC3)OCCO4)cc12 | 32.3% (active) |
| CCc1ccccc1OCC(=O)Nc1nc(-c2cccnc2)cs1 | 35.6% (active) |
| COc1ccccc1NCC(=O)N/N=C/c1c(O)ccc2ccccc12 | 24.6% (active) |
| CCCCN1/C(=C/c2ccc3ccccc3[n+]2CC)Sc2ccccc21 | 32.5% (active) |
| C[n+]1c2n(c3ccccc31)N=C(c1ccc(-c3ccccc3)cc1)CS2 | 25.5% (active) |
| CN(CC1CCCO1)S(=O)(=O)c1ccc(C(=O)Nc2nc(-c3ccccn3)cs2)cc1 (stereo not given) | 27.4% (active) |
| O=C(CN1C(=O)/C(=C/c2ccccc2)SC1=S)N1CCN(CCc2ccccn2)CC1 | 24.3% (active) |
| N=c1n(CCO)c2ccccc2n1CCOc1ccc(Cl)cc1Cl | 25.4% (active) |
| Cc1nc(SCc2nc3cc(Cl)c(F)cc3[nH]2)c2oc3ccccc3c2n1 | 31.6% (active) |
| COc1ccc(C2=Nn3c(nnc3-c3ccccc3F)SC2)cc1OC1CCOC1 (stereo not given) | 33.4% (active) |
| Cc1ccn2c(Nc3ccccc3C)c(-c3ccccn3)nc2c1 | 31.7% (active) |
| O=C(N/N=C/c1ccc(O)c2ncccc12)c1cccc(Br)c1 | 32.5% (active) |
| CCn1c(-c2ccc(C)cc2)nn(CC(=O)NCCc2ccccc2)c1=S | 31.4% (active) |
| CC(=O)c1c(C)[nH]c(C(=O)N2CCN(c3cc(Cl)ccc3C)CC2)c1C | 34% (active) |

| SMILES | inhibition |
| --- | --- |
| CC1CCN(CCCNC(=O)c2ccc3c(Cl)c4c(nc3c2)CCCC4)CC1 | 30.3% (active) |
| C=CCc1cccc(/C=N/NC(=O)CNc2ccccc2)c1O | 32.9% (active) |
| Cc1cc(C)cc(NC(=O)CSc2ccc(-c3ccccn3)nn2)c1 | 31.7% (active) |
| O=C(Nc1ccc(Cl)c(Cl)c1)Nc1ccc(Br)cc1F | 35.2% (active) |
| O=C(NCc1cccnc1)c1c(O)c2cccc3c2n(c1=O)CCC3 | 31.4% (active) |
| CCCCSc1nc(C)cc(SCC(=O)N/N=C/c2cccc(OC)c2O)n1 | 34.4% (active) |
| COc1ccc([C@@H]2[C@@H]3C(=O)N(C(C)(C)C)C(=O)[C@@H]3[C@]3(Cc4ccccc4)C(=O)N(c4ccc(Br)cc4)C(=O)N23)cc1 | 35.6% (active) |
| Cc1ccc(/C=C/C(O)=C2/C(=O)N(C)C3(C)CC2c2ccccc2O3)cc1 (stereo not given) | 30.1% (active) |
| C/C(=N\NC(=O)c1nnn(-c2nonc2N)c1CN1CCc2ccccc21)c1ccccc1O | 31.1% (active) |
| CN(CC(=O)Nc1ccccc1Cl)C(=O)COC(=O)c1nc(Cl)c(Cl)c(Cl)c1Cl | 30.8% (active) |
| COc1ccc(Nc2ncnc3ccc(Br)cc23)cc1OC | 30.5% (active) |
| CCC(=O)NC(c1ccc(OC)cc1)c1cc(Cl)c2cccnc2c1O (stereo not given) | 25.5% (active) |
| Cc1cc([N+](=O)[O-])cc(/C=N\NC(=O)C2COc3ccccc3O2)c1O (stereo not given) | 27.6% (active) |
| COc1ccc([C@@H]2[C@@H]3C(=O)N(C(C)(C)C)C(=O)[C@@H]3[C@]3(Cc4ccc(Cl)cc4)C(=O)N(c4ccc(Br)cc4)C(=O)N23)cc1 | 26.6% (active) |
| Cc1ccc(O)c(/C=N/NC(=O)Cc2ccc(Cl)cc2)c1 | 33.6% (active) |
| Cc1ccc2cc(CN(CC3CCCO3)C(=S)Nc3ccccc3)c(=O)[nH]c2c1C (stereo not given) | 35.3% (active) |
| Brc1ccc2ncnc(Nc3ccc(N4CCOCC4)cc3)c2c1 | 25.5% (active) |
| C=C(C(=O)Oc1ccccc1C(C)(C)C)c1ccccc1 | 34% (active) |
| COc1ccc(-c2nc(CN3CCN(c4cc(C)nc(C)c4)CC3)c(C)o2)c2ccccc12 | 34.4% (active) |
| N=c1c2c(-c3ccccc3)c(-c3ccccc3)n(Cc3ccco3)c2ncn1Cc1ccco1 | 31.4% (active) |
